Measurements: PubChem BioAssay (NCATS)
Records with an inconclusive call do not appear. Entries that show only a call come without a potency. Calls of active or inactive are those of the source. Unless noted, calls follow the shape of the dose curve; as a rule, active = well fitted curve in the direction sought with a large enough effect; inconclusive = small, poorly fitted or top-dose-only effect, or another doubt; inactive = no such curve, though single readings can be large; an effect the other way counts as inactive or inconclusive.

What was measured:
[1] = molecular target: Glucocorticoid receptor (Homo sapiens) (UniProt P04150); experiment: GR-GFP Redistribution (AID 450;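 active = compounds whose dose series gives a full or clear partial fitted curve of increased nuclear translocation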; also: potency is read from the fitted curve at half-maximal effect); conditions: U2OS GR-GFP nuclear translocation, laser cytometry, 2 h
Glucocorticoid receptor (Homo sapiens), sequence (P04150 whole entry, looked up, the tested form may be a part): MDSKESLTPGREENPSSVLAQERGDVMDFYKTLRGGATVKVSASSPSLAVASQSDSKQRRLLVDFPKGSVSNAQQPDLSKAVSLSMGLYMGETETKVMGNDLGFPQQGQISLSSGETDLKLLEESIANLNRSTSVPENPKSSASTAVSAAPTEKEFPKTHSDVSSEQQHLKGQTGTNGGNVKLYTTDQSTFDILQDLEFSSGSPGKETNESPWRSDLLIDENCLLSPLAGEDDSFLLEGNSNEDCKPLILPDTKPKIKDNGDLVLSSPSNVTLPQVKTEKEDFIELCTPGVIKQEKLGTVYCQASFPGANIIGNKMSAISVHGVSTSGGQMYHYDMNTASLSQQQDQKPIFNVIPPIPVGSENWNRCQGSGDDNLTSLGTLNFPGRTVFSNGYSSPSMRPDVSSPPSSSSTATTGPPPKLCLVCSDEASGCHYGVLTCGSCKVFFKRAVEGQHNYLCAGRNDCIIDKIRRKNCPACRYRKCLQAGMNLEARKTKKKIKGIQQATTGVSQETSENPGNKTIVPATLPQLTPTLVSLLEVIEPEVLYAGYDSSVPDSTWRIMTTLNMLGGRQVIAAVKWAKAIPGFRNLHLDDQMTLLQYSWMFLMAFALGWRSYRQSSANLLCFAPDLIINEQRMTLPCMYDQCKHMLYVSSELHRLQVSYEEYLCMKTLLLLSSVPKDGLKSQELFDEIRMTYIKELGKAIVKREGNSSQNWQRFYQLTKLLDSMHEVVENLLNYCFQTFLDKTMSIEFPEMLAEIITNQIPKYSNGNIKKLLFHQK

[2] = molecular target: Glucocorticoid receptor (Homo sapiens) (UniProt P04150); experiment: GR-EFC Redistribution (AID 451; calls by dose curve; also: potency is read from the fitted curve at half-maximal effect); conditions: CHO-K1 GR-EFC translocation, beta-gal luminescence, 2 h
Procedure, shortened: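 Translocation of GR-ED fusion to nuclear EA restores b-gal, read by luminescence after 1 h room-temperature detection. Engineered CHO-K1 biosensor cells, 1,000/well, exposed 2 h at 37 C to titrations up to 46 uM final.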

[3] = molecular target: Mitogen-activated protein kinase 10 (Mus musculus) (UniProt Q61831); experiment: JNK3 AlphaScreen Assay (AID 530; active = well fitted curve in either direction with a large enough effect, not every such curve was filed as active;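 also: kinase came from lysate of stimulated human HepG2 cells; signal reports phosphorylation of biotinylated GST-cJun 1-79 at Ser73 with 10 µM ATP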); conditions: JNK3 lysate, c-Jun phosphorylation; series mostly up to 57.1 µM
Procedure, shortened: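 Compound titrations were preincubated 15 minutes at room temperature with substrate, antibody and pre-activated JNK3-containing HepG2 lysate. Reactions were started with 10 uM ATP and stopped with EDTA-containing bead buffer for AlphaScreen detection.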

[4] = qHTS Assay for Lipid Storage Modulators (AID 1519; calls by dose curve); conditions: Drosophila S3 cells, BODIPY lipid droplet/cell ratio, laser cytometry, cells loaded with oleic acid; for activity change, negative = inhibition: at 57.5 µM (top of the series)
Procedure, shortened: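 Cells seeded at 5,000 per well were treated with compounds over a concentration series and loaded with oleic acid (400 uM, as added). Lipid droplet fluorescence (488 nm excitation, 500-530 nm channel) was read by laser-scanning cytometry and normalized to 20 uM Triacsin C.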

[5] = molecular target: Ubiquitin carboxyl-terminal hydrolase 1 (Homo sapiens) (UniProt O94782); experiment: Inhibitors of USP1/UAF1: Pilot qHTS (AID 504865); conditions: purified USP1/UAF1, Ub-rhodamine cleavage fluorescence; series mostly up to 114 µM;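 also: rhodamine fluorescence freed from ubiquitin-rhodamine substrate followed over time; top concentration of the series differs between compounds; nearly all actives have a fitted effect of over 35% in size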
Ubiquitin carboxyl-terminal hydrolase 1 (Homo sapiens), sequence (O94782 whole entry, looked up): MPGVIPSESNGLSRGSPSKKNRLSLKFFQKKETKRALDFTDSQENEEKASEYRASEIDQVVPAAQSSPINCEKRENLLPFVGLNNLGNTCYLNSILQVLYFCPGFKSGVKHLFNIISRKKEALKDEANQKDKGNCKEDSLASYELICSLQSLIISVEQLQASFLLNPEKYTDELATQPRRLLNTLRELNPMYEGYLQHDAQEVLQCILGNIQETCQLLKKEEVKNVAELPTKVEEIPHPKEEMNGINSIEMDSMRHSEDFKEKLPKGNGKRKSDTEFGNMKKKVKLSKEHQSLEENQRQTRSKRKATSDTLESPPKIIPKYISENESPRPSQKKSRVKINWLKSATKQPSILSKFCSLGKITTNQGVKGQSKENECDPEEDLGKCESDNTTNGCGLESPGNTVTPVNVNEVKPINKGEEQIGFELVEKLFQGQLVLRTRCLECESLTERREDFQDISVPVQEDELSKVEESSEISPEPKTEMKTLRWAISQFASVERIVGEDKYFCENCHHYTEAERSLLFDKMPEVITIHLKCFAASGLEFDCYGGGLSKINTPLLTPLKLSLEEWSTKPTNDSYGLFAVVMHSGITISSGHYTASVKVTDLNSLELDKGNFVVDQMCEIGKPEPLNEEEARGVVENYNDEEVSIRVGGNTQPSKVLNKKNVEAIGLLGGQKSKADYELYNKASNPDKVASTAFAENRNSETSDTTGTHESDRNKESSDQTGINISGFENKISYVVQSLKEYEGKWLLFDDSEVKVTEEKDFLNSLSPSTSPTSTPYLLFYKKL
Procedure, shortened: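 Enzyme-free wells gave the negative control, while test wells held 1nM USP1/UAF1 preincubated with compound for 15 min at room temperature. Ub-Rho at 150nM final started the reaction, and fluorescence at 480/540 nm was recorded kinetically.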

[6] = molecular target: DNA dC->dU-editing enzyme APOBEC-3G (Homo sapiens) (UniProt Q9HC16); experiment: qHTS for inhibitors of Vif-A3G interactions: Validation (AID 588379); conditions: Vif-A3G protein interaction assay; series mostly up to 46.1 µM
DNA dC->dU-editing enzyme APOBEC-3G (Homo sapiens), sequence (Q9HC16 whole entry, looked up): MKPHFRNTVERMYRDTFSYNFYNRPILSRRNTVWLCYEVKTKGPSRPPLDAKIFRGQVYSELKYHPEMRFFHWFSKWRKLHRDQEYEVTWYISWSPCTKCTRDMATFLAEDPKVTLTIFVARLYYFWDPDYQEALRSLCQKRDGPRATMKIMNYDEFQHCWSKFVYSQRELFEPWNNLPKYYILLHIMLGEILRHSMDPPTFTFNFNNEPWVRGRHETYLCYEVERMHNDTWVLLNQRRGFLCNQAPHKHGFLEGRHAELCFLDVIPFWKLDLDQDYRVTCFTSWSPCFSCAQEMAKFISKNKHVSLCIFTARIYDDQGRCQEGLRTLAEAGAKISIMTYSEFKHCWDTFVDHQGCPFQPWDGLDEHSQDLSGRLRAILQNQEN
Procedure, shortened: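 HeLa cells stably expressing Vif and A3G-eYFP, 700 cells/well, incubated overnight at 37 deg C, then exposed to compound overnight at 37 deg C. Inhibition of Vif-mediated degradation read as increased yellow fluorescence (Ex 488/Em 500-530) by laser-scanning cytometry.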

[7] = system: Zika virus NS2B-NS3 protease; experiment: Primary screen GU AMC qHTS for Zika virus inhibitors (AID 1347154); conditions: Zika NS2B-NS3 unlinked protease, AMC fluorogenic substrate; series mostly up to 54.1 µM; also: nearly all actives have a fitted effect of over 70% in size
Procedure, shortened: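 Fluorogenic AMC-substrate cleavage by noncovalent NS2B-NS3 protease complex (25 nM, pH 8.0 Tris buffer with Tween 20) followed for 15 minutes at room temperature (~20% conversion). Percent inhibition from ex340/em450 signal change, fitted by 4-parameter Hill equation.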

[8] = Primary qHTS for small molecule stabilizers of the endoplasmic reticulum resident proteome: Secreted ER Calcium Modulated Protein (SERCaMP) assay (AID 1508630); conditions: SH-SY5Y GLuc-SERCaMP (Gaussia luciferase released on ER calcium loss) secretion, thapsigargin, luminescence; series mostly up to 38.4 µM
Procedure, shortened: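 GLuc-SERCaMP-expressing SH-SY5Y cells, pretreated 16 h with compound, are challenged with thapsigargin to empty ER calcium stores; after 4 h, coelenterazine is added directly to the medium and luminescence is imaged.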

[9] = Confirmation and Secondary Assay for Modulators of Hemoglobin Beta Chain Splicing at IVS2 654 locus (AID 910); conditions: HeLa EGFP-654 splicing reporter, GFP fluorescence, 48 h; series mostly up to 46.1 µM;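 also: HeLa cells stably carrying EGFP split by mutant beta-globin IVS2-654 intron; per-well total GFP intensity by laser scanning cytometry after 2-day treatment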
Procedure, shortened: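 Readout: per-well total peak green fluorescence (488 nm ex, 500–520 nm em) from objects 5–250 µm, reflecting correct splicing of an EGFP-654 reporter. Compounds were applied for 2 days at 37 °C to overnight-plated HeLa EGFP-654 cells; controls were DMSO and 500 nM IVS2-654 PNA.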

[10] = Confirmation and Secondary Assay for Modulators of Hemoglobin Beta Chain Splicing at IVS2 705 locus (AID 930); conditions: HeLa EGFP-705 splicing reporter, GFP fluorescence, 48 h; series mostly up to 46.1 µM;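 also: HeLa cells stably expressing the EGFP-705 splicing reporter; GFP fluorescence per well restored by corrected splicing of the IVS2-705 intron in EGFP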
Procedure, shortened: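 Stable HeLa line with EGFP disrupted by mutant beta-globin intron 2 (705). Overnight attachment, then 2 days of compound at 37C, 5% CO2. Signal: peak GFP intensity summed over objects 5-250 µm.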

[11] = measured here: cell count channel max response
[12] = measured here: lipid channel max response

Compound | Potency [1] | Potency [2] | outcome [3] | activity change, negative = inhibition [4] | max response [4, 11] [%] | max response [4, 12] [%] | Potency [5] | Potency [6] | Potency [7] | Potency [8] | Potency [9] | outcome [10]
O=C(O)Cc1cccnc1C(=O)O | > 46 µM (inactive) | > 46 µM (inactive) | inactive | 3.53% (inactive) | -8.51 | -2.88 | inactive | inactive | inactive | inactive | – | –
Cc1ccc(C[N+](C)(C)C)o1 | > 46 µM (inactive) | > 46 µM (inactive) | – | 4.98% (inactive) | 20.9 | 30.2 | inactive | inactive | inactive | inactive | inactive | inactive
